From PubChem
ALDH1A1 inh: inhibitors of human aldehyde dehydrogenase 1A1; actives 7.3% (n = 220,000); Potency, µM (doses to about 75.3 µM), for inactives: at the highest dose activity, negative = inhibition, usual class: inhibitors; P00352; AID 1030; Purified ALDH1A1, NADH fluorescence, propionaldehyde substrate; active means well fitted inhibition curve with a large enough effect, not every such curve was filed as active; inconclusive means small, poorly fitted or top-dose-only effect, or another doubt; inactive means no such curve, though single readings can be large or run the other way;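 further: potency means the concentration at half of the fitted maximal effect; plate controls were no enzyme wells and a reference inhibitor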
IMPase inh: IMPase inhibition in cells; inhibition (IP1 accumulation), % at 46.1 µM; AID 901; CHO-M1 cells, IP1 accumulation, HTRF TR-FRET ratio; P97697; 120,000 tested, under 10 active; active means well fitted curve in the direction sought with a large enough effect in the signal ratio, not every such curve was filed as active; inconclusive means small, poorly fitted or top-dose-only effect, or a change in a side signal; inactive means no such curve, though single readings can be large or run the other way; the % refers to the signal ratio;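 further: cells stimulated with carbachol in lithium chloride buffer; plate controls were DMSO basal wells for no effect and reference inhibitor wells for full effect; higher means more IMPase inhibition seen as more IP1 and lower FRET ratio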
Target sequence (P97697 whole entry, looked up): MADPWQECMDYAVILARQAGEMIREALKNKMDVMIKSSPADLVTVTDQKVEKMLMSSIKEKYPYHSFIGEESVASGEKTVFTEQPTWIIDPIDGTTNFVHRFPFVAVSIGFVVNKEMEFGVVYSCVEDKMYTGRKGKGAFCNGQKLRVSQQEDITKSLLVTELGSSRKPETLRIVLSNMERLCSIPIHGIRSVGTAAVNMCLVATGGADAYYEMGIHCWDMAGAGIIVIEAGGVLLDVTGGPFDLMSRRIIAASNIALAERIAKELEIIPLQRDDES
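CHO-M1, 2000 cells/well, cultured 16–30 h; cpd up to 46 uM; carbachol (50 uM solution, stimulation buffer w/ 50 mM LiCl, pH 7.4), 30 min 37C; IP-One TR-FRET, 10 min RT; Ex 320/Em 665, 620; Hill-fit AC50.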
12-hLO inh: inhibitors of human 12-lipoxygenase (ALOX12); purified 12-hLO, xylenol orange hydroperoxide absorbance; Potency, µM (series often up to 57.1 µM), for the others: top-dose activity change, negative = inhibition, actives largely listed as inhibitors; P18054; actives 0.12% (n = 150,000); AID 1452; further: potency means the concentration at half of the fitted maximal effect; nearly all actives have a fitted effect of over 55% in size
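Purified human 12hLO (150 nM final) was preincubated with compounds for 15 min at room temperature in 25 mM Hepes pH 7.0, 0.01% Triton X-100, then reacted with 40 uM arachidonic acid for 30 min. Hydroperoxide was detected with ferrous iron/xylenol orange.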
IMPase Li cell: cell-permeable IMPase inhibitors with lithium potentiation. AID 1457. actives 0.35% (n = 210,000). Potency, µM (top dose mostly 59.4 µM), for inactives: top-dose activity, negative = IMPase inhibition, usual class: inhibitors. CHO-M1 cells, IP1 TR-FRET (IP-One), carbachol + lithium;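 further: IP1 builds up when IMPase is blocked and the TR-FRET signal falls; potency means the concentration at half of the fitted maximal effect; plate controls were basal vehicle for no effect and high inhibitor control for full effect; nearly all actives have a fitted effect of over 50% in size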
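Test compounds were applied to CHO-M1 cells previously cultured for 16–30 h at 2000 per well. A small lithium amount accompanied them; after 30 min at 37C, IP1 was quantified by TR-FRET.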
HPGD block: blocks human HPGD enzyme activity | purified HPGD, NADH fluorescence kinetic, PGE2 substrate | actives 4.3% (n = 150,000) | P15428 | Potency, µM, for inactives: at the top dose activity change, negative = inhibition, most hits filed as inhibitors; active means well fitted inhibition curve with a large enough effect, not every such curve was filed as active; inconclusive means small, poorly fitted or top-dose-only effect, or another doubt; inactive means no such curve, though single readings can be large or run the other way; further: potency means the concentration at half of the fitted maximal effect
Target sequence (P15428 whole entry, looked up): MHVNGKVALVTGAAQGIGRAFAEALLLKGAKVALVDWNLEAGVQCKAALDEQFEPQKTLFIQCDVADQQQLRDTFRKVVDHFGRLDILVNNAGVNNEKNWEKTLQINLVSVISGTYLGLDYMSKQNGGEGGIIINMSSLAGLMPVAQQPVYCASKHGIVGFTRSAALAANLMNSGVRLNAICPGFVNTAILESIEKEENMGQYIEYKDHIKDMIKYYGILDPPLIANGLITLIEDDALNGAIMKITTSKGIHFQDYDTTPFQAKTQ
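NADH formation kinetics: reaction with 30 uM PGE2 and 1 mM NAD+ (final), 20 nM enzyme, Tris-HCl pH 8 with Tween 20, after 15 min compound preincubation at room temperature. Fluorescence change, last versus first of five reads.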
PNC inhibitor: blocks assembly of the perinucleolar compartment; PC3M PTB-GFP, PNC prevalence imaging, 16 h; hits give low values; activity change (PNC), negative = inhibition, % at 10 µM; actives 3.1% (n = 140,000); AID 2417;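 active means readout at or below -70, meaning at least 70% loss of cells showing the perinucleolar compartment, a nuclear body marking cancer cells; inconclusive means readout between -30 and a set limit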;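 further: plate controls were DMSO wells for no effect and camptothecin positive control wells for full effect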
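Compounds are pinned in duplicate onto adhered PC3M cells stably expressing GFP-tagged PTB and incubated 16 h at 37 C. Cells are then fixed, nuclei stained with Hoechst, and PNC-positive cells counted.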
Starred values were filed as active, the others as inactive; ? = inconclusive; nt = no result given; [ ] = dose if it differs, or a comment. A selection: hits, their analogues and other compounds. The true share with any hit is near 11%. Unless noted, the call rests on the fitted dose curve; in most records, active means well fitted curve in the direction sought with a large enough effect; inconclusive means small, poorly fitted or top-dose-only effect, or another doubt; inactive means no such curve, though single readings can be large; an effect the other way counts as inactive or inconclusive. Unless noted, on the % scale 0 is the no-effect control and ±100 the full control effect.

SMILES	ALDH1A1 inh	IMPase inh	12-hLO inh	IMPase Li cell	HPGD block	PNC inhibitor
NC(=O)Cn1c(=O)n(Cc2ccco2)c(=O)c2c3c(sc21)CCCCC3	11µM*	9	-11%	5%[38.3 µM]	-18%	-20
O=C(Nc1ccccc1)Nc1ccc(F)c([N+](=O)[O-])c1	-6%	nt	0%	12%	-10%	2
Cc1cc(C)nc(N2CCCC(C(=O)Nc3ccc4nc(C)c(C)nc4c3)C2)n1 (stereo not drawn)	16µM*	-3	-8%	13%[38.3 µM]	-14%	5
CC1CCc2c(sc3nc(CN4CCOCC4)nc(Sc4ccccc4)c23)C1 (stereo not drawn)	25µM*	nt	0%	4%	-6%	11
CCc1nc2nc(C)cc(Nc3ccc(OC)cc3)n2n1	nt	7	nt	nt	nt	nt
Cc1ccc(NC(=S)C2=C(O)c3sccc3N(C)S2(=O)=O)cc1	7.9µM*	-6	?	4%[38.3 µM]	?	29
COc1ccccc1NS(=O)(=O)c1cc(NC(=O)CCC2CCCC2)ccc1N1CCOCC1	16µM*	nt	nt	14%	nt	nt
C[C@@H](O)CCC[C@H](O)/C=C/[C@@H]1[C@@H](C/C=C\CCCC(=O)O)[C@@H](O)C[C@H]1O	-3%	nt	0%	9%	-3%	nt
Cc1cc(C)n(CCc2nc(-c3ccc(C)o3)cs2)n1	4µM*	-2	-14%	20%[38.3 µM]	25µM*	?
O=C(NC(c1ccccc1)c1ccccn1)c1cccc([N+](=O)[O-])c1 (stereo not drawn)	14µM*	nt	nt	7%	nt	nt
CCOC(=O)CSc1nc(-c2ccc(OC)cc2)ns1	25µM*	-8[1.84 µM]	-2%	26%[38.3 µM]	35µM*	?
COC(=O)Nc1sc2c(c1C(N)=O)CCCCCC2	8.9µM*	-13	2%	21%[38.3 µM]	14µM*	-8
CC(=O)c1cccc(NC(=O)c2cnn3ccccc23)c1	-18%	-2	9%	-3%[38.3 µM]	-30%	3
CC(=O)c1c(C)oc2ccc(N(C(=O)Oc3ccccc3)S(=O)(=O)c3ccc(Cl)cc3)cc12	nt	9	nt	nt	nt	nt
O=C(NCc1ccco1)C1(S(=O)(=O)c2ccc(Cl)cc2)CC1	18µM*	-4	2%	9%[38.3 µM]	-14%	?
Cc1ccc(-n2c(SCC(=O)Nc3cc(S(=O)(=O)N4CCOCC4)ccc3Cl)nc3ccccc3c2=O)cc1	5%	nt	1%	5%	-5%	11
COCCn1c(SCC(=O)Nc2cc(C)cc(C)c2)nnc1C(C)C	?	-2	0%	-12%[38.3 µM]	-15%	-19
N#Cc1cccc(NC(=O)N2CC[C@@]3(CCCNC3)C2)c1	?	nt	-3%	-3%	-6%	nt
CC(=O)OC1CC2C(C)(C)C(=O)C=C[C@]2(C)C2CC[C@@]3(C)C(c4ccoc4)OC(=O)C4O[C@@]43[C@]12C (stereo partly drawn)	-2%	nt	-2%	4%	-1%	nt
CCOC(=O)C1CCN(C(=O)CSCCSCC(=O)N2CCC(C(=O)OCC)CC2)CC1	11µM*	8	6%	-12%[38.3 µM]	-10%	-9
O=C(Oc1ccccc1C(=O)N1CCOCC1)c1ccccc1	5%	8	-2%	6%	-12%	23
O=c1c(-c2cccc(F)c2)nc2cncnc2n1Cc1ccccc1	-3%	nt	-5%	-5%	-19%	nt
Cc1ccnc(SCC(=O)N2CCN(c3ccccc3)CC2)n1	?	7	-2%	11%	-11%	-14
COc1ccccc1-n1c(=S)sc2c(=O)n(Cc3ccco3)c(SC)nc21	20µM*	-6	-10%	33%[38.3 µM]	-28%	?
CCNc1ncc2nc(-c3ccccc3)c(=O)n(Cc3cccc(OC)c3)c2n1	?	nt	nt	-2%	nt	nt
C=CCn1c(=O)/c(=C/c2cc(OC)c(OC)c(OC)c2)s/c1=C(/C#N)c1nc2ccccc2n1C	1.4µM*	2	-5%	?	-26%	-16
COc1cc(-n2nnnc2SC)c(OC)cc1Cl	-8%	nt	nt	3%	nt	nt
CCCOc1ccc(C(CC(=O)O)NC(=O)c2sc3ccccc3c2Cl)cc1 (stereo not drawn)	?	nt	nt	3.2µM*	nt	nt
COc1ccc(C(=O)c2ccc(OC)c(OC)c2)cc1	?	-2	0%	2%[38.3 µM]	-9%	-11
CC1=NN(C(N)=S)C(=O)C1N=Nc1ccc(C)cc1C (stereo not drawn)	10µM*	-1	-18%	15%[38.3 µM]	-10%	-14
